Out of some 290,000 compounds screened, about 3,100 (1.1%) were called active. Cut-off read from the data, not from the text of the source: active = inhibition above about 16% (passing the limit was not always enough); inactive = the rest. The entries come from a sample that favours actives as a whole.

In this test the target is Neuropeptides B/W receptor type 1 (Homo sapiens) (UniProt P48145). Briefly: GPR7 receptor antagonists, primary screen, cell-based, fluorescence, single concentration (AID 1861).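 Note: cells stimulated with the agonist NPW; 0% = agonist with vehicle and 100% = vehicle without agonist.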 As to conditions: GPR7-expressing cells, fluorescence antagonist assay; at 4.4 µM; stronger effect = higher value.
Neuropeptides B/W receptor type 1 (Homo sapiens), sequence (P48145 whole entry, looked up): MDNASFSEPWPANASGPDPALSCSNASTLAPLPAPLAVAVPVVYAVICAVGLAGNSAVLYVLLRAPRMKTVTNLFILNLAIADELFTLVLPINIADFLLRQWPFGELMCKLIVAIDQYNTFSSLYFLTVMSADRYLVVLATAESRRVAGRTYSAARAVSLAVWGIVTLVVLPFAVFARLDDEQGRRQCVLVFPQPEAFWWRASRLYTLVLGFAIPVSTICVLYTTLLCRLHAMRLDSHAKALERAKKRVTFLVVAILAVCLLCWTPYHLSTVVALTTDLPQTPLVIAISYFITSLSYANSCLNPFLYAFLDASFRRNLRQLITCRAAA
By inhibition is commonly meant the change of the read-out against control, counted positive when it falls. For the compound `CCOc1ccc(-c2cc(C)[n+](CCN(CC)CC)c(-c3ccc(OCC)cc3)c2)cc1`, the inhibition is 24.6% (active).
In the case of `CN1CCC(OC(=O)c2cccc(F)c2)CC1`, the inhibition is 1.33% (inactive).
In the case of `CCOC(=O)C1(CCc2ccccc2)CCN(Cc2ccco2)CC1`, the inhibition was -1.12% (inactive).
The result for `CCCCCCN=C(CC)c1c(O)n(CCCC)c(=O)[nH]c1=O` reads -13.1% (inactive); that for `COC(=O)N(c1ccc(OC)cc1)P1(=S)OCCC(C)O1` (stereo not given), -1.86% (inactive); that for `COc1ccc(CNCCc2c[nH]c3ccccc23)cc1OC`, 3.96% (inactive).
In the case of `CCC(C)n1c(O)c(/C=N/Nc2nc3c(c(=O)n(C)c(=O)n3C)n2C)c(=O)[nH]c1=S` (stereo not given), the inhibition was -8.09% (inactive).
The figure for `COc1ccc(CNCCc2ccc3c(c2)OCO3)c(OC)c1OC` is 18.9% (inactive).
Regarding `CSc1ccc(C(=O)C2CCCN(Cc3ccn[nH]3)C2)cc1` (stereo not given), the inhibition is 5.68% (inactive).
With `COc1ccc(Br)cc1CNCCc1cccc(Cl)c1`, the inhibition is 35.6% (active).
The figure for `CCOC(=O)C1(Cc2ccc(Cl)cc2)CCN(C(C)CCn2cccn2)CC1` (stereo not given) is 37.6% (active); for `Cc1ccnc(-n2c(C)cc(/C=C3\C(=O)NC(=S)N(C)C3=O)c2C)c1` it is -2.63% (inactive); for `Cc1c(Oc2cc(NN3CCCCC3)c([N+](=O)[O-])cc2[N+](=O)[O-])cccc1[N+](=O)[O-]` it is -6.67% (inactive).
`CCN1CCN(Cc2cc(OC)c3c(c2)OCO3)CC1`: the inhibition was -5.46% (inactive).
With `COc1cc2nc(N3CCN(C(=O)[C@@H]4CCCO4)CC3)nc(N)c2cc1OC`, the inhibition is -11.2% (inactive).

For the origin of these results see PubChem BioAssay AID1861 (The Scripps Research Institute Molecular Screening Center, 2009).
